Screens: PubChem BioAssay, The Scripps Research Institute Molecular Screening Center
HTR5A inv ctr = counter-screen for OPRM1-OPRD1 inverse agonists: human HTR5A inverse agonism; P47898; HTR5A cell line, luminescence; inhibition, % at 9.3 µM; hit rate 0.083% among 340,000; AID 504634; in the data active means inhibition mostly above about 23%, no sharp cut-off; inactive means mostly below about 18%;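 further: 0% = cells with DMSO and 100% = no-cell wells with DMSO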
Target sequence (P47898 whole entry, looked up): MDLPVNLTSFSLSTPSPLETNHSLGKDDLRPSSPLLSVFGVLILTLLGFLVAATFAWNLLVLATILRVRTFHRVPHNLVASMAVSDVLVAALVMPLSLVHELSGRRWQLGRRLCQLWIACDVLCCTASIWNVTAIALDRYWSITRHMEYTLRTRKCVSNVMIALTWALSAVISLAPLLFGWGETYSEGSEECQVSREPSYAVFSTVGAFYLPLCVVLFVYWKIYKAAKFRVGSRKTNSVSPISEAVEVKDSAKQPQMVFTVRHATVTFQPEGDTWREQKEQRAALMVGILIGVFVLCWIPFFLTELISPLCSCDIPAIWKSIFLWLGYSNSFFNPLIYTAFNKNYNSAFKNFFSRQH
OPRM1-OPRD1 inv = inverse agonist of human OPRM1-OPRD1 heterodimerization; AID 504357; hit rate 0.21% among 340,000; cell-based MOR-DOR heterodimer luminescence, inverse agonism; inhibition, % at 9.3 µM; in the data active means inhibition above about 22%, passing the limit was not always enough;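 further: 0% = cells with DMSO and 100% = wells without cells with DMSO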
MOR-DOR ag-1 = OPRM1-OPRD1 heterodimerization agonism | cells, luminescence | activation, % at 9.3 µM | hit rate 0.3% among 340,000;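 further: 0% = vehicle-treated cells and 100% = reference agonist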
HTR5A ag ctr = HTR5A agonism, opioid heterodimer counter-screen. P47898. hit rate 0.61% among 340,000. HTR5A agonist assay, luminescence, cell-based. activation, % at 9.3 µM. AID 504692; in the data active means activation mostly above about 9.5%, no sharp cut-off; inactive means mostly below about 7.6%;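 further: 0% = cells with vehicle only and 100% = reference agonist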
MOR-DOR ag-2 = opioid heterodimer agonism, HTR5A counter-screen | hit rate 13% among 800 | shares compounds with HTR5A ag ctr | AID 504913 | activation, % at 9.3 µM | U2OS counter-screen cells, complementation luminescence, 3 h
HTR5A ag conf = HTR5A (human) agonism, confirmation; hit rate 17% among 800; AID 504915; HTR5A agonist cell assay, luminescence; activation, % at 9.3 µM; shares compounds with HTR5A ag ctr; in the data active means activation above about 17%;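 further: 0% = cells with vehicle only and 100% = full reference agonist response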
Active calls of the source: *; / = no result shown; ! = a repeat was not active. Shown are actives, neighbours in structure and some others; about 1.1% of the full set was active somewhere. Unless noted, no stated cut-off is given here; in the data, active means activation above about 18%; inactive means the rest.

SMILES	HTR5A inv ctr	OPRM1-OPRD1 inv	MOR-DOR ag-1	HTR5A ag ctr	MOR-DOR ag-2	HTR5A ag conf
CN(C)c1cccc(NC(=O)Cc2ccc(F)cc2)c1	12	8	-1	18*	1	8
O=C(NCCc1c[nH]c2ccccc12)c1cccc(S(=O)(=O)Nc2ccccc2Cl)c1	2	8	-2	0	/	/
CSc1ncccc1C(=O)OCC(=O)c1ccc[nH]1	-18	7	-2	7	/	/
O=C(N=Nc1c(O)[nH]c2ccc([N+](=O)[O-])cc12)c1ccccc1[N+](=O)[O-]	17	22	-4	-7	/	/
COc1ccc(OC)c(C2SCCN2S(=O)(=O)c2cccc(C(F)(F)F)c2)c1 (stereo not drawn)	-39	-18	3	17*	3	-4
NC(=O)Cn1cc(C(=O)c2cccs2)c2ccccc21	21	3	0	0	/	/
O=C(O)c1ccc(NC2=C(Cl)C(=O)c3ccccc3C2=O)cc1	-7	-56	11	3	/	/
CCCCCC(C)NC(=S)NC(=O)c1cc(S(=O)(=O)N2CCOCC2)ccc1C (stereo not drawn)	-23	6	-1	15*	1	9
COC(=O)CCC[C@H]1CC2(C[C@H](CCCO[Si](C)(C)C(C)(C)C)N1C(=O)OC(C)(C)C)OCCO2	-40	5	-1	16*	119*	2
CC(C)Oc1ccc(C2CC(=O)NC2=O)cc1 (stereo not drawn)	-10	11	-2	1	/	/
Cc1nc(NC(=O)/C=C/c2ccccc2)sc1C(=O)Nc1ccccc1Cl	19	4	-1	-2	/	/
O=C(COc1ccc(Cl)cc1Cl)NNC(=S)Nc1ccc(F)cc1	-17	4	-1	-2	/	/
CN(c1ccc(OCC(=O)N2CCCC2)cc1)S(=O)(=O)c1ccc(Cl)cc1	-41	11	-3	17*	1	-2
CC(C)CN1C(Nc2ccccc2)=NC[C@@H]1C	-18	13	-3	-1	/	/
CC1=NN(c2ccc(C)cc2)C(=O)/C1=C\C=C\c1ccccc1	-2	1	0	-6	/	/
CC1CC(C)(C)NC(=S)N1CCC(=O)N1CCc2ccccc2C1 (stereo not drawn)	-33	-7	2	15*	2	-2
CN1C[C@H](C(=O)N[C@]2(C)O[C@@]3(O)[C@@H]4CCCN4C(=O)[C@H](Cc4ccccc4)N3C2=O)CC2c3cccc4[nH]cc(c34)C[C@H]21 (stereo partly drawn)	-162	-3	1	45*	-2	48*!
Cc1cc(C)c(C(=O)Nc2ccc(Br)c(C(F)(F)F)c2)c(C)c1	-13	-46	8	18*	0	0
COC(=O)Nc1ccc(S(=O)(=O)N2CCC(C(=O)N3CCCCC3C)CC2)cc1 (stereo not drawn)	-6	1	0	2	/	/
c1ccc2c(NCCc3c[nH]c4ccccc34)c3ccccc3nc2c1	-68	-17	3	17*	7	2
Cc1ccc(-n2c(O)c(C=NC3CCS(=O)(=O)C3)c3ccccc3c2=O)cc1C (stereo not drawn)	-34	5	-1	15*	4	-4
COc1cc(C(N)=O)ccc1OCc1ccccc1	-11	4	-1	4	/	/
Cc1cccc(NC(=O)CSc2nc3c(oc4ccccc43)c(=O)n2-c2ccccc2)c1	-52	4	-1	1	/	/
COc1ccc(N(Cc2ccccc2)S(=O)(=O)c2cccc(C(=O)Nc3ccccn3)c2)cc1	-48	15	-4	19*	4	1
COc1cccc(-c2sc3ccccc3c2-c2ccc(OCCN3CCCCC3)cc2)c1	-75	-37	7	17*	10	6
SMILES	HTR5A inv ctr	OPRM1-OPRD1 inv	MOR-DOR ag-1	HTR5A ag ctr	MOR-DOR ag-2	HTR5A ag conf
COc1ccc(-c2c(-c3ccsc3)oc(=O)c3cc(OC)c(OC)cc23)cc1	-61	-6	1	23*	3	1
CCOC(=O)c1c(NC(=O)CSc2n[nH]c(N)n2)sc(CC)c1C	-24	-19	3	17*	9	2
Cc1cc(C)c(OCCCCNCc2ccccc2)c(Cl)c1	-46	-28	6	19*	12	1
CC(=O)Nc1ccc(C(=O)NCC(c2ccco2)N(C)C)cc1 (stereo not drawn)	-3	-3	1	1	/	/
O=C(c1cc(S(=O)(=O)N2CCCCC2)ccc1Cl)N1CCOCC1	-10	-1	0	-2	/	/
CC(=O)Nc1sc(N/N=C/c2ccc(O)cc2)nc1-c1ccc(C)cc1	0	4	-1	0	/	/
COc1ccc(N(C(=O)c2snc(C(N)=O)c2N)C(C(=O)NC2CCCC2)c2cc(OC)ccc2OC)c(OC)c1 (stereo not drawn)	10	7	-1	0	/	/
CCN(CC)Cc1c(O)ccc2occ(C(=O)c3ccccc3)c12	8	12	-2	-2	/	/
